Key:
Experiment in all cases: DAPPL (digital affinity profiling via proximity ligation, sequencing); 10 mM Tris-HCl pH 7.5, 50 mM NaCl, 1 mM DTT, 4% glycerol, room temperature, 30 min; GST-TFs on glutathione beads, 16-mer random dsDNA library, 0.1% formaldehyde crosslink after washing; high values mean tight binding
FLI1 = biological target: T1, FLI1 (Homo sapiens, UniProt Q01543 1-452); settings: protein: recombinant; tags: N-terminal GST; dsDNA, one strand shown
T1 sequence: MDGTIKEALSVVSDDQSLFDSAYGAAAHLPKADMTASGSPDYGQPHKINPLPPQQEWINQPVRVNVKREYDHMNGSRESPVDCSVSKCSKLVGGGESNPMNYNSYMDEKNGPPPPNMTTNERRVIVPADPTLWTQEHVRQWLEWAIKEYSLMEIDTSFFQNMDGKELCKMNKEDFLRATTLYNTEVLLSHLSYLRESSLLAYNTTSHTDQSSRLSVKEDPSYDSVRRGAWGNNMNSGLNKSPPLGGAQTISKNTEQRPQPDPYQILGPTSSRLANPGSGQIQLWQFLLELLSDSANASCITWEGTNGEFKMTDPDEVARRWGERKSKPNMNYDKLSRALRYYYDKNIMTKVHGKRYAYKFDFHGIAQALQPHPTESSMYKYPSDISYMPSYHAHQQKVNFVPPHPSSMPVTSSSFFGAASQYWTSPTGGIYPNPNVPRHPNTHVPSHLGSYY
Summary of the method: (§1)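 Beads coated with glutathione captured GST-fused human transcription factors that had been expressed in yeast, and the factors were then given DNA barcodes and pooled with a tag-only sample. The pools were incubated with 200 nmole of a random double-stranded 16-mer DNA library in Tris/NaCl/DTT/glycerol buffer for 30 min at room temperature, washed, crosslinked with 0.1% formaldehyde and proximity-ligated with BsaI/T4 ligase at 37 °C for 1 h. PCR amplification and Illumina NextSeq500 sequencing came last. Binding signal is each hexamer's read frequency for a factor divided by its frequency for the tag-only sample.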

ELK1 = biological target: T2, ELK1 (Homo sapiens, UniProt P19419 1-428); settings: protein: recombinant; tags: N-terminal GST; dsDNA, one strand shown
T2 sequence: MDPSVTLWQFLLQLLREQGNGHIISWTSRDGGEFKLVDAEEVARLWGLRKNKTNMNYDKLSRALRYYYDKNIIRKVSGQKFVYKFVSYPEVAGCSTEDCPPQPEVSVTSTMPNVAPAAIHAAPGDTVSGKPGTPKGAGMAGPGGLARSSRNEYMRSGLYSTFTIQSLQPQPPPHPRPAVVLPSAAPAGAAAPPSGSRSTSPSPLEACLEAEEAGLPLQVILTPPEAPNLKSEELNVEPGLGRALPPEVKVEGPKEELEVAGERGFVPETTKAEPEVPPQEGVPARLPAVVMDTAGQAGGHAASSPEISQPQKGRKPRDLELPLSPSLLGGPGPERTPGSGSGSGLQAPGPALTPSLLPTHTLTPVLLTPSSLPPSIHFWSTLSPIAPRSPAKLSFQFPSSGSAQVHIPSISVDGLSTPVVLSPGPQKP
Summary of the method: as §1

GABPA = biological target: T3, GABPA (Homo sapiens, UniProt Q06546 1-454); settings: protein: recombinant; tags: N-terminal GST; dsDNA, one strand shown
T3 sequence: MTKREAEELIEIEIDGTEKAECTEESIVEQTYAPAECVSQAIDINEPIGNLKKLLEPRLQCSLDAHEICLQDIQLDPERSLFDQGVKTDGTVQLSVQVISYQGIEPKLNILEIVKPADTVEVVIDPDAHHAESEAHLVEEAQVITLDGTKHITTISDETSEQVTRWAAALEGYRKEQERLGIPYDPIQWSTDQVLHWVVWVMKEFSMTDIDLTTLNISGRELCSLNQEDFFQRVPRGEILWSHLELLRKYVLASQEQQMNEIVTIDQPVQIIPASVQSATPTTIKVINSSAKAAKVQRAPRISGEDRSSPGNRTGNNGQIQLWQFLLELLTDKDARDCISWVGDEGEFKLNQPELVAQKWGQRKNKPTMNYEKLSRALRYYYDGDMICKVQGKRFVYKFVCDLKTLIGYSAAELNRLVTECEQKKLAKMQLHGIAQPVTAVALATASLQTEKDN
Summary of the method: as §1

ERG = biological target: T4, ERG (Homo sapiens, UniProt P11308 1-479); settings: protein: recombinant; tags: N-terminal GST; dsDNA, one strand shown
T4 sequence: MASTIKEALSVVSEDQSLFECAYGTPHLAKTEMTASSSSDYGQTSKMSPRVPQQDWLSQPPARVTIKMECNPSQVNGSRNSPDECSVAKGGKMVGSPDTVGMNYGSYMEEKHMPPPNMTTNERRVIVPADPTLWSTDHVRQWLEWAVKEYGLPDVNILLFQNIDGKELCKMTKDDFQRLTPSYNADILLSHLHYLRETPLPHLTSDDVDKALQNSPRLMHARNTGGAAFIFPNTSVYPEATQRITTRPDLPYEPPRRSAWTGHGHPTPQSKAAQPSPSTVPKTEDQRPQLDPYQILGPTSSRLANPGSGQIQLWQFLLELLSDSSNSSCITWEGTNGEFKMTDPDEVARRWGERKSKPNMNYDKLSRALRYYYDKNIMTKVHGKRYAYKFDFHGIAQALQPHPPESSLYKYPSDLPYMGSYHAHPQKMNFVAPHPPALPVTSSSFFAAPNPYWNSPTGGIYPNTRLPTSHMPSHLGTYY
Summary of the method: as §1

ELF1 = ELF1 (Homo sapiens, UniProt P32519 1-619); settings: protein: recombinant; tags: N-terminal GST; dsDNA, one strand shown
Sequence of ELF1 (P32519 whole entry): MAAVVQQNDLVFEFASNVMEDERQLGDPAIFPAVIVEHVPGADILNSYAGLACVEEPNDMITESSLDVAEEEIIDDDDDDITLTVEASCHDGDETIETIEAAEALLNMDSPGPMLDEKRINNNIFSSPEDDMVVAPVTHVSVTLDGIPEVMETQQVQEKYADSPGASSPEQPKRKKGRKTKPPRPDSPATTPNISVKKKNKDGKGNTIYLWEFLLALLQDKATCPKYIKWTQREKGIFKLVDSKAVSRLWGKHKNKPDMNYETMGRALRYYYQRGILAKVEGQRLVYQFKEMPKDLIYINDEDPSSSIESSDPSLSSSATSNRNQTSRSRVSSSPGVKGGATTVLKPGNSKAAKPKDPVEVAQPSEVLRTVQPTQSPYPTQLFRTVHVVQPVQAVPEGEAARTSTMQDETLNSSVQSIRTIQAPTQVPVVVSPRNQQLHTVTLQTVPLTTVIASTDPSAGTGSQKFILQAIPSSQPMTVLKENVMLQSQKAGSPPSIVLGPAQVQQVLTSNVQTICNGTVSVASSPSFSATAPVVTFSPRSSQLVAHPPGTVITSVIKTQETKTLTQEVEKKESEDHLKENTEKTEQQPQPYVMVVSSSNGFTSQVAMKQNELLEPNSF
Summary of the method: as §1

EHF = biological target: T5, EHF (Homo sapiens, UniProt Q9NZC4 1-300); settings: protein: recombinant; tags: N-terminal GST; dsDNA, one strand shown
T5 sequence: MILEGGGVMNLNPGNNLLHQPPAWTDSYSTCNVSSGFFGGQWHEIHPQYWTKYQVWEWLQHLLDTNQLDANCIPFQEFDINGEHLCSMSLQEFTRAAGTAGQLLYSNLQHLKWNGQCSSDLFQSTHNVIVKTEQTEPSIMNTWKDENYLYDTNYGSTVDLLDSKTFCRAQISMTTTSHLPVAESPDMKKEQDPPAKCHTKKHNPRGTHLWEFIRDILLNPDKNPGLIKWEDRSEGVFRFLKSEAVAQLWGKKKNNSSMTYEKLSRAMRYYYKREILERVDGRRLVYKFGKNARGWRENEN
Summary of the method: as §1

SPI1 = SPI1 (Homo sapiens, UniProt P17947 1-270); settings: protein: recombinant; tags: N-terminal GST; dsDNA, one strand shown
Summary of the method: as §1

SPIB = SPIB (Homo sapiens, UniProt Q01892 1-262); settings: protein: recombinant; tags: N-terminal GST; dsDNA, one strand shown
Sequence of SPIB (Q01892 whole entry): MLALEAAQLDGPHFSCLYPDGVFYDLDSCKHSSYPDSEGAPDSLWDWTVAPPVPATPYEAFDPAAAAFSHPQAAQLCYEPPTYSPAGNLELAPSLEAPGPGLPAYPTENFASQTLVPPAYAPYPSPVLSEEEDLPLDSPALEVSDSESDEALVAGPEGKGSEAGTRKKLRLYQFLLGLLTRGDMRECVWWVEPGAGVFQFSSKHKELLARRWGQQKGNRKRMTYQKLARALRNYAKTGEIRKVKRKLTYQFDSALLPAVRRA
Summary of the method: as §1

ELK3 = biological target: T6, ELK3 (Homo sapiens, UniProt P41970 1-407); settings: protein: recombinant; tags: N-terminal GST; dsDNA, one strand shown
T6 sequence: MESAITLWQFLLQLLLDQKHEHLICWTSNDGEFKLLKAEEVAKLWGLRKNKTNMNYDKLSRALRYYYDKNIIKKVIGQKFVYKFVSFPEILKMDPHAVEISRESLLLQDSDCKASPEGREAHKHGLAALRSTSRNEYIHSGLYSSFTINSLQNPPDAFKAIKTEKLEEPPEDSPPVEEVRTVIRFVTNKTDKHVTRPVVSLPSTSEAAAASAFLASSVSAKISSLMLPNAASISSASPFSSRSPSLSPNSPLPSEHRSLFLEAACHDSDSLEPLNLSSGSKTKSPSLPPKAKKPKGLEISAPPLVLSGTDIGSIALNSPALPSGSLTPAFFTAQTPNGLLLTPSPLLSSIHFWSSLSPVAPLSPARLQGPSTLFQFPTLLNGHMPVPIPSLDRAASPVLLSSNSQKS
Summary of the method: as §1

FEV = biological target: T7, FEV (Homo sapiens, UniProt Q99581 1-238); settings: protein: recombinant; tags: N-terminal GST; dsDNA, one strand shown
T7 sequence: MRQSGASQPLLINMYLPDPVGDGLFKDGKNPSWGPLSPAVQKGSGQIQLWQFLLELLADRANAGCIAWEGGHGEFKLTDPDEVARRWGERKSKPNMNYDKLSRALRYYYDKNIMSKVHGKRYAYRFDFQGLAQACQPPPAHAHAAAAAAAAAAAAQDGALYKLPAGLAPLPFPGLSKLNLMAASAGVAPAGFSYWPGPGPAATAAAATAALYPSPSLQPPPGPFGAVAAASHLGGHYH
Summary of the method: as §1

ETV5 = ETV5 (Homo sapiens, UniProt P41161 1-510); settings: protein: recombinant; tags: N-terminal GST; dsDNA, one strand shown
Sequence of ETV5 (P41161 whole entry): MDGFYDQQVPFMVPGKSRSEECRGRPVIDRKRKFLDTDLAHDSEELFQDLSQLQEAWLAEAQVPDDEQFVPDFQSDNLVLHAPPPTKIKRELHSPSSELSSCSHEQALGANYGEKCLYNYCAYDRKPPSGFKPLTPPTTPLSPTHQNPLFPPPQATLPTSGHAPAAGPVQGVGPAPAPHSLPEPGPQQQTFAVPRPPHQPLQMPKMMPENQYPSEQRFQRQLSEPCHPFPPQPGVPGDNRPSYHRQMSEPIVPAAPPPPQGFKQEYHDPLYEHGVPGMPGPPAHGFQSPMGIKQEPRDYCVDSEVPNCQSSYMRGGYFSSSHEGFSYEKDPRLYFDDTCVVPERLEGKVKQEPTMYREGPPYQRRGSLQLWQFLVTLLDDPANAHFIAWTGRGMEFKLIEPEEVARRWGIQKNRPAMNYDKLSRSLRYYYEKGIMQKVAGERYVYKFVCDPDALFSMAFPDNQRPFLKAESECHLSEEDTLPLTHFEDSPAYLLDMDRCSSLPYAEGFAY
Summary of the method: as §1

HSF1 = HSF1 (Homo sapiens, UniProt Q00613 1-529); settings: protein: recombinant; tags: N-terminal GST; chain copies: 3; dsDNA, one strand shown
Sequence of HSF1 (Q00613 whole entry): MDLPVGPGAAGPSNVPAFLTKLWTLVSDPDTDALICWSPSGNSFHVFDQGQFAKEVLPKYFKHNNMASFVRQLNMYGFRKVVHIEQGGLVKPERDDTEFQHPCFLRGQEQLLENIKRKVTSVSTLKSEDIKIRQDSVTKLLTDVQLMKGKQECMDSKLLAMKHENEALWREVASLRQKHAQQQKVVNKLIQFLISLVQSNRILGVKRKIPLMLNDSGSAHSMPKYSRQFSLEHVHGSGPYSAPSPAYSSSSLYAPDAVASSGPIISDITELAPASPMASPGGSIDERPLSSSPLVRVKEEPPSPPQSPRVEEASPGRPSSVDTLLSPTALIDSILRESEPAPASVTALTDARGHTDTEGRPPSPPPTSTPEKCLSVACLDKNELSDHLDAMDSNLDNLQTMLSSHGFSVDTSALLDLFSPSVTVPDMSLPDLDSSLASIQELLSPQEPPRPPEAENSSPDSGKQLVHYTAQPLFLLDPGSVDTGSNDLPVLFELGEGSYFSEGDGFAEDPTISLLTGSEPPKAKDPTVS
Summary of the method: as §1

SPIC = biological target: T8, SPIC (Homo sapiens, UniProt Q8N5J4 1-248); settings: protein: recombinant; tags: N-terminal GST; dsDNA, one strand shown
T8 sequence: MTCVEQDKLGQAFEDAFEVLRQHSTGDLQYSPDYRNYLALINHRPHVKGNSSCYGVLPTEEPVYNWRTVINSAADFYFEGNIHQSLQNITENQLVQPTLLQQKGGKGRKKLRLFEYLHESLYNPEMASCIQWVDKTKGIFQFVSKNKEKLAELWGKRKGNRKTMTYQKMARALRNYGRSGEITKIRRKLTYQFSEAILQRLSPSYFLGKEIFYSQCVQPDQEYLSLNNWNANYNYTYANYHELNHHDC
Summary of the method: as §1

ELF4 = ELF4 (Homo sapiens, UniProt Q99607 1-663); settings: protein: recombinant; tags: N-terminal GST; dsDNA, one strand shown
Sequence of ELF4 (Q99607 whole entry): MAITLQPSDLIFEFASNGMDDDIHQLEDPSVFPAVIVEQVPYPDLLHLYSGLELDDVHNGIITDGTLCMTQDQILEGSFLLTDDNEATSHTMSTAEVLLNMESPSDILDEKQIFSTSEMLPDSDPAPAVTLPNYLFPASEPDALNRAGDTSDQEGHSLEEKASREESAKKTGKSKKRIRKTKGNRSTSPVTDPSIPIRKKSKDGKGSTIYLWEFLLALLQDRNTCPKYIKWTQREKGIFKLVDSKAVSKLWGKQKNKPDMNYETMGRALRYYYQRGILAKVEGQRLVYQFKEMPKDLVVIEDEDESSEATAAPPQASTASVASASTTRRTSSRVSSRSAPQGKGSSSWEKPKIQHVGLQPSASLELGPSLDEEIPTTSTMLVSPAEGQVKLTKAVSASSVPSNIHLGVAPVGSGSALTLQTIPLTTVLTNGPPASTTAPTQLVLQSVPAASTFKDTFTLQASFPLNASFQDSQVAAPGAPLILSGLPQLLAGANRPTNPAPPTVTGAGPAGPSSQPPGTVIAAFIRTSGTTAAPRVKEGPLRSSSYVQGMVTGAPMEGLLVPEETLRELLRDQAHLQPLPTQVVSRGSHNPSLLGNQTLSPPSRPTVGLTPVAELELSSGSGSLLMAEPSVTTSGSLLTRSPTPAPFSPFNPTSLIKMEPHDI
Summary of the method: as §1

ELK4 = biological target: T9, ELK4 (Homo sapiens, UniProt P28324-2 1-405); settings: protein: recombinant; tags: N-terminal GST; dsDNA, one strand shown
T9 sequence: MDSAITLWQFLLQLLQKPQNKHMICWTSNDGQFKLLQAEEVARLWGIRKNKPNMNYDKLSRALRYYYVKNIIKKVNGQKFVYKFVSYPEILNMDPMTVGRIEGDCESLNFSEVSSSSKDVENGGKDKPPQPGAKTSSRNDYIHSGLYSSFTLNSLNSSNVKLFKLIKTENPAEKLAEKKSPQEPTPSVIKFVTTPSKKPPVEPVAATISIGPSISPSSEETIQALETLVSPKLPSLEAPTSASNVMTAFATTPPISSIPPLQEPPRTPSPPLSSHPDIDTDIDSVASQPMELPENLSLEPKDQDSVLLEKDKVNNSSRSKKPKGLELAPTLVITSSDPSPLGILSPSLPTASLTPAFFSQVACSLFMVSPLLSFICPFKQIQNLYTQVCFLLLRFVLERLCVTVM
Summary of the method: as §1

ETV2 = biological target: T10, ETV2 (Homo sapiens, UniProt O00321 1-342); settings: protein: recombinant; tags: N-terminal GST; dsDNA, one strand shown
T10 sequence: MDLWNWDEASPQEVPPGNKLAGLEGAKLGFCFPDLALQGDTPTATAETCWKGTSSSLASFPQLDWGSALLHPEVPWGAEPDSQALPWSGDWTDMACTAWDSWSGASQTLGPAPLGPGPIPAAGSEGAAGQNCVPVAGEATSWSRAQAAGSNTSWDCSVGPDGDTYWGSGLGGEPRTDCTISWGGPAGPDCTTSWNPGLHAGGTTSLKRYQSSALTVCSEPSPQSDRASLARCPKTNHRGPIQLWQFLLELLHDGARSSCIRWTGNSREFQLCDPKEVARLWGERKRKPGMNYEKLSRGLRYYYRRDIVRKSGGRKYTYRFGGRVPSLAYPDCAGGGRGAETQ
Summary of the method: as §1

ELF3 = biological target: T11, ELF3 (Homo sapiens, UniProt P78545 1-371); settings: protein: recombinant; tags: N-terminal GST; dsDNA, one strand shown
T11 sequence: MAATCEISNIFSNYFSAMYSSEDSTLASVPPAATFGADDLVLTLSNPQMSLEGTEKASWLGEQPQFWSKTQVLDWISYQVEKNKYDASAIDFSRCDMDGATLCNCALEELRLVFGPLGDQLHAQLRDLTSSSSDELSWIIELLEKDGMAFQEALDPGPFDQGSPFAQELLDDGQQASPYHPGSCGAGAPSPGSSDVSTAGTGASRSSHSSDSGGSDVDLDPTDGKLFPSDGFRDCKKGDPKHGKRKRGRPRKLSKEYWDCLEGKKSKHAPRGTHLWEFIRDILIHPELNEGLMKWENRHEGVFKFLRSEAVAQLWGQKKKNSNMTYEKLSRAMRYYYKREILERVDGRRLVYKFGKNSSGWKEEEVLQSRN
Summary of the method: as §1

CRX = CRX (Homo sapiens, UniProt O43186 1-299); settings: protein: recombinant; tags: N-terminal GST; dsDNA, one strand shown
Sequence of CRX (O43186 whole entry): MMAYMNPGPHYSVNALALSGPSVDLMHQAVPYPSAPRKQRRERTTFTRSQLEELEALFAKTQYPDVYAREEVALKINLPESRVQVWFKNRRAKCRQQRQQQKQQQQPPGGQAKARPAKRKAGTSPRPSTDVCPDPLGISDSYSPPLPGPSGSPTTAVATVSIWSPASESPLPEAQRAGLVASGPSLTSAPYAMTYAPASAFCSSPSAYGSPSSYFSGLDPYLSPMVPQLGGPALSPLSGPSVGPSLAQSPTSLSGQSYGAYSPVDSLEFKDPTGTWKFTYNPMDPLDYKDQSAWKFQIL
Summary of the method: as §1

ETV1 = ETV1 (Homo sapiens, UniProt P50549 1-477); settings: protein: recombinant; tags: N-terminal GST; dsDNA, one strand shown
Sequence of ETV1 (P50549 whole entry): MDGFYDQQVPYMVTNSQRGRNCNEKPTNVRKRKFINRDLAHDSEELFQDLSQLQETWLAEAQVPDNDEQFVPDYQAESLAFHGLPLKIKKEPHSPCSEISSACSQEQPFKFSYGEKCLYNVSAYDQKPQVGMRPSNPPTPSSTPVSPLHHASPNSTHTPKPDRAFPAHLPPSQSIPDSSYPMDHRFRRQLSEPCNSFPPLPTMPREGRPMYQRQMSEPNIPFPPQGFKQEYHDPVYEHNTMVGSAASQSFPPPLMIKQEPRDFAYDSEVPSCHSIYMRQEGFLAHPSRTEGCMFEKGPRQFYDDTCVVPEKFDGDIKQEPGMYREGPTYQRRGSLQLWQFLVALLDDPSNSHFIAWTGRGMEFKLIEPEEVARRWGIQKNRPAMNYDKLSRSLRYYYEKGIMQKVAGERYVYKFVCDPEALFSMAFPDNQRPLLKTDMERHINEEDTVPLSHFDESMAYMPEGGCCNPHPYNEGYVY
Summary of the method: as §1

Sequence: ATTACC
- binding signal (FLI1): 1.22 fold enrichment (6-mer frequency, TF over GST control)
- binding signal (ELK1): 1.13 fold enrichment (6-mer frequency, TF over GST control)
- binding signal (GABPA): 1.16 fold enrichment (6-mer frequency, TF over GST control)
- binding signal (ERG): 1.26 fold enrichment (6-mer frequency, TF over GST control)
- binding signal (ELF1): 1.23 fold enrichment (6-mer frequency, TF over GST control)
- binding signal (EHF): 1.4 fold enrichment (6-mer frequency, TF over GST control)
- binding signal (SPI1): 1.16 fold enrichment (6-mer frequency, TF over GST control)
- binding signal (SPIB): 1.36 fold enrichment (6-mer frequency, TF over GST control)
- binding signal (ELK3): 1.26 fold enrichment (6-mer frequency, TF over GST control)
- binding signal (FEV): 1.25 fold enrichment (6-mer frequency, TF over GST control)
- binding signal (ETV5): 1.36 fold enrichment (6-mer frequency, TF over GST control)
- binding signal (HSF1): 1.58 fold enrichment (6-mer frequency, TF over GST control)
- binding signal (SPIC): 1.26 fold enrichment (6-mer frequency, TF over GST control)
- binding signal (ELF4): 1.17 fold enrichment (6-mer frequency, TF over GST control)
- binding signal (ELK4): 1.21 fold enrichment (6-mer frequency, TF over GST control)
- binding signal (ETV2): 1.4 fold enrichment (6-mer frequency, TF over GST control)
- binding signal (ELF3): 1.1 fold enrichment (6-mer frequency, TF over GST control)
- binding signal (CRX): 2.17 fold enrichment (6-mer frequency, TF over GST control)
- binding signal (ETV1): 1.23 fold enrichment (6-mer frequency, TF over GST control)
